# Compounds with a hit are over-represented: about 1.4% of the library has one in this group of screens.
# HSV replic up – HSV replication enhancement | maximum fold increase | 220,000 compounds, 0.005% hits | HSV replication augmentation in cells, fold increase; in the data active = maximum fold increase above about 1.5; tested in PC3 cells
# EP2 mod – modulators of human EP2 prostaglandin E2 receptor. P43116. EP2-expressing cells, cAMP HTRF FRET, PGE2 co-stimulation. induction, % at 25 µM. 260,000 compounds, 0.83% hits. AID 940;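 active = compounds whose cAMP rise, as percent of the full-agonist control response, exceeds 60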;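 also: rat C6 glioma line stably carrying human EP2 under a CMV promoter; the protocol text gives 20 µM as final concentration; 100% = response of wells given 1 µM PGE2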
# PGE2 EP2 inh – inhibitors of human EP2 prostaglandin E2 receptor | 260,000 compounds, 0.52% hits | AID 1422 | C6 glioma cells expressing human EP2, cAMP TR-FRET; cells stimulated with saturating PGE2 | inhibition, % at 25 µM;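 active = percent inhibition above 40 after rounding to a whole number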;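 also: rat C6 glioma host cells with rolipram phosphodiesterase inhibitor present; the protocol text gives 20 µM as final concentration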
# Furin inh – inhibitors of human furin; P09958; purified furin, fluorogenic substrate cleavage; inhibition, % at 20 µM or 30 µM; 220,000 compounds, 0.061% hits; AID 463115; in the data active = inhibition above about 25%
# Target sequence (P09958 108-714 limits assumed): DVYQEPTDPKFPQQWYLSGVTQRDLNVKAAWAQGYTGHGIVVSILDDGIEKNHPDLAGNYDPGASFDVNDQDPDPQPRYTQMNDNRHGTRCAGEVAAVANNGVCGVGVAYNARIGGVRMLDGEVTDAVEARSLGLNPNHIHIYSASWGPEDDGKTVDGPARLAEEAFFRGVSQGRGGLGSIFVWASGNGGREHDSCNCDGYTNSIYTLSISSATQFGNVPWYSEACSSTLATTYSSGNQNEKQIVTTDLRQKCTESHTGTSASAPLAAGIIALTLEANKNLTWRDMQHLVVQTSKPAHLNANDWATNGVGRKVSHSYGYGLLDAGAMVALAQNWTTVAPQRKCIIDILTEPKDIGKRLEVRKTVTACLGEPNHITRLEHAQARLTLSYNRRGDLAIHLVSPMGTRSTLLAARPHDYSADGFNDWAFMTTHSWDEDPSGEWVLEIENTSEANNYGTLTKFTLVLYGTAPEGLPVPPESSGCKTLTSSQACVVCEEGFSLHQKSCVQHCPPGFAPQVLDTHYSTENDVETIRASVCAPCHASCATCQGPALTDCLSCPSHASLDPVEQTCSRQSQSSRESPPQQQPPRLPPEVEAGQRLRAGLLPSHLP
# Pf gamet viab – P. falciparum stage V gametocyte viability inhibition | P. falciparum stage V gametocytes, ATP luminescence, 24 h | inhibition, % at 10.9 µM | 150,000 compounds, 0.065% hits | AID 743093;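 active = inhibition above the mean plus 3 SD of compounds within the control limits, set per campaign, cut at about 38% in these data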;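 also: 0% = DMSO wells and 100% = medium only without gametocytes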
# EP2 confirm – EP2 receptor cAMP induction, counter-screens negative; shares compounds with EP2 mod; C6 glioma EP2 cells, cAMP HTRF induction; plus low (about EC15) PGE2 agonist; calls only at 20 µM (by protocol); 1,300 compounds, 47% hits; AID 1080;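 active = cAMP induction above 50% in the main assay while under 30% in all four parallel counter assays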;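 also: rat C6 glioma cells stably expressing human EP2 receptor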
# * marks the source's active call; other numbers are inactive results; i = inactive; . = no result shown; + = active, no number; ! = not confirmed by another sample.
SMILES,HSV replic up,EP2 mod,PGE2 EP2 inh,Furin inh,Pf gamet viab,EP2 confirm
COc1ccc(-c2noc(-c3ccccc3-c3ccccc3)n2)cc1OC,.,77*,.,-5,1,+
Cc1cccc(/N=C/c2c(O)ccc3oc4c(c23)CCCC4)n1,i,73*,7,-29,.,+
CC(C)CCNc1ncnc2[nH]ncc12,.,-11,13,.,.,.
CCCSc1ncnc2sc(C)c(C)c12,i,53,5,-11,.,i
Brc1ccc(Cn2c(-c3ccc(Br)o3)nc3ccccc32)o1,i,68*,13,-9,-7,+
Cc1cccc2cc(C(c3nnnn3Cc3ccccc3)N3CCN(c4ccccc4)CC3)c(=O)[nH]c12 (centres undefined),i,15,2,-12,1,.
NC(=NCCC[C@H](N)C(=O)O)NO,.,26,12,.,.,.
O=C(NC1CCCCC1)C(c1ccc2ncccc2c1)N(Cc1ccccc1)C(=O)c1cccs1 (centres undefined),i,42,15,-4,.,.
CCOP(=O)(OCC)c1nc(-c2ccc(Cl)cc2Cl)oc1N1CCCCC1,i,52,3,-23,5,i
COc1ccccc1-c1cc(N)n(S(=O)(=O)c2cccc3nsnc23)n1,i,-28,4,-14,-2,.
CSc1nc(Oc2ccc(F)cc2)c2ccccc2n1,i,68*,12,-7,.,+
CCOC(=O)C1(C)C=C(Nc2ccc(OCC)cc2)C(=O)N1c1ccccc1 (centres undefined),i,19,9,-15,-3,.
COc1ccc(Nc2nc(-c3cc4cccc(OC)c4oc3=O)cs2)cc1,i,71*,6,11,-18,+
CCOC(=O)c1c(NC(=O)CSc2nnc(N)s2)sc(C)c1-c1ccc(C)cc1,i,65*,7,-16,.,+
c1ccc(-c2n[nH]nc2-c2ccccc2)cc1,i,66*,4,-22,3,+
Cc1ccc(S(=O)(=O)c2c(C)nn(-c3ccccc3)c2OC(=O)c2ccco2)cc1,i,67*,11,-8,.,i
CCCSc1nc(N2CCOCC2)c2c(c1C#N)CCCC2,i,66*,15,-2,.,+
Cc1cc(C)n(-c2nc3ccccc3c3nc(C)nn23)n1,i,12,10,-16,.,.
CCOC(=O)c1ccc(CN(Cc2ccccc2)S(=O)(=O)c2cccc([N+](=O)[O-])c2)cc1,i,34,2,-13,.,.
COc1ccc(C(=O)C2CCCN(C3Cc4ccccc4C3)C2)cc1OC (centres undefined),i,6,3,-25,-11,.
C/C(Cl)=C/Cn1c(SC(C)C)nc2c1c(=O)[nH]c(=O)n2C,i,65*,6,-15,.,i
CCOC(=O)c1c(-c2ccc(-c3ccccc3)cc2)csc1NC(=O)CCN1CCOCC1,i,73*,12,-11,10,+
c1ccc(Cn2nnnc2C(c2ccccn2)N2CCN(c3ccccc3)CC2)cc1 (centres undefined),i,-13,16,-10,.,.
CCOC(=O)Nc1c(C)n(C)n(-c2ccccc2)c1=O,i,22,3,.,.,.
Cc1ccc2nc(-c3ccccn3)c(Nc3ccccc3C)n2c1,i,67*,10,3,-15,i
SMILES,HSV replic up,EP2 mod,PGE2 EP2 inh,Furin inh,Pf gamet viab,EP2 confirm
CCCn1c(=O)c(C(=O)Nc2ccccc2C)c(O)c2ccccc21,.,.,.,.,26,.
CCn1c2ccccc2n2c(=O)n(CC(=O)NC34CC5CC(CC(C5)C3)C4)nc12,.,-31,5,.,.,.
CC(C)Oc1ccc(/C=C(/NC(=O)c2ccccc2)C(=O)NCCC(=O)O)cc1,i,71*,3,-21,1,i
Cc1ccccc1Nc1c(-c2ccccn2)nc2ccccn12,i,66*,9,-13,-1,i
COc1n[nH]c(C(=O)NCc2ccccc2)c1[N+](=O)[O-],i,12,5,-20,14,.
O=C(Nc1nc(-c2cccs2)c(-c2ccccc2)s1)c1ccco1,i,73*,5,-20,.,+
COC(=O)Cc1ccc(NC(=S)NCc2ccc(OC)cc2)cc1,i,-28,5,-17,-4,.
O=P(c1ccccc1)(c1ccccc1)c1nc(-c2ccccc2)oc1NCc1ccccc1,i,94*,9,-17,0,+
CCc1ccc2nc(-c3cccc(C)c3)nc(SCC(=O)NCC3CCCO3)c2c1 (centres undefined),i,86*,11,3,4,i
COC(=O)c1ccc(CSc2ncnc3c2oc2ccccc23)o1,i,66*,13,-9,13,i
CCSCC1COC(c2cccn2Cc2ccc(C)cc2)=N1 (centres undefined),i,27,9,-19,.,.
CC(=O)N1N=C(c2c(-c3ccccc3)c3cc(Br)ccc3[nH]c2=O)CC1c1ccco1 (centres undefined),i,38,11,-9,21,.
Cc1cc2cc(CN(Cc3nnnn3C3CCCCC3)CC3CCCO3)c(=O)[nH]c2cc1C (centres undefined),i,65*!,7,-30,-15,i
CCOC(=O)CCN(Cc1sccc1C)S(=O)(=O)c1ccc(F)cc1,i,81*,2,-15,.,i
Cc1cc(C)n(-c2nc(C)nc3c2cnn3-c2ccccc2)n1,.,67*,.,-23,.,+
CCOC(=O)N1CCC(=C2c3ccc(Cl)cc3CCc3cccnc32)CC1,i,53,10,-11,.,i
COC(=O)c1sc(-c2ccc(C(C)(C)C)cc2)cc1NC(=O)c1ccccc1C(=O)O,i,-58,16,-14,-8,.
O=c1c(Cl)c(N2CCC3(CC2)OCCO3)cnn1C12CC3CC(CC(C3)C1)C2,i,17,5,-9,6,.
CCCCOP(=O)(OCCCC)C(Nc1ccccc1)c1ccc2c(c1)OCO2 (centres undefined),i,70*,6,-16,12,i
CC(=O)N1Cc2ccccc2C(C)CC12CCCC2 (centres undefined),i,24,14,-17,-1,.
CCCC(=O)N1CCCC(c2nc(-c3cccs3)no2)C1 (centres undefined),i,76*,12,-16,.,i
CCOP(=O)(OCC)c1nc(-c2ccc(F)cc2)oc1NCc1ccccc1,i,72*,1,-23,18,+
O=C(Nc1nnc(-c2ccccc2Cl)o1)c1ccco1,i,-4,8,-13,-3,.
CCOc1ccc(-c2csc(N)c2C(=O)OC)cc1,i,25,13,-1,.,.
CN(C)c1ncc(S(=O)(=O)c2ccccc2)c(-c2ccccc2Cl)n1,i,66*,5,-14,20,+
SMILES,HSV replic up,EP2 mod,PGE2 EP2 inh,Furin inh,Pf gamet viab,EP2 confirm
O=C(COc1ccc(Cl)cc1)Nc1ncc([N+](=O)[O-])s1,i,-32,-3,-11,.,.
O=C(Nc1ccc(N2CCCC2)cc1)C(Cl)c1ccccc1 (centres undefined),i,7,24,-18,.,.
CCOC(=O)C(C)Sc1ncc(OC)c(Sc2ccc(Cl)cc2)n1 (centres undefined),i,68*,2,-13,-30,+
Cn1c(=O)[nH]c(=O)c2c1nc(CN1CCN(c3cccc(Cl)c3)CC1)n2CCCc1ccccc1,i,70*,6,-27,.,+
O=c1c2[nH]c3ccccc3c2ncn1CCN1CCOCC1,i,-7,16,-32,23,.
Cn1c(NCc2ccco2)nc2c1c(=O)[nH]c(=O)n2C,.,25,9,.,.,.

# Screening results: PubChem, several laboratories
